In PubChem BioAssay (EPA / NIEHS):
Activity calls are given as the source filed them. Rule for the calls: active = hit-call score of the fitted dose curve at least 0.9, where 1 is the maximum; inactive = score below 0.9.

Experiments:
Conditions in all cases: mRNA level, 48 h; actives raise or lower the signal
[1] = read-out: growth arrest and DNA damage 45 (GADD45A), GADD45A (gene 1647); experiment: LTEA_HepaRG_GADD45A: Life Technologies and Expression Analysis (LTEA) Assay for growth arrest and DNA damage 45 (GADD45A) using HepaRG (AID 2283458)
Procedure, shortened: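 Differentiated HepaRG cells exposed 48 h in serum-free induction medium to 8 concentrations, top 100 uM in half-log steps, 0.5% DMSO. GADD45A mRNA quantified by qRT-PCR, normalized to ACTB, GAPDH and POLR2A; bidirectional fit versus DMSO.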

[2] = read-out: Forkhead box O3 (FOXO3), FOXO3 (gene 2309); experiment: LTEA_HepaRG_FOXO3: Life Technologies and Expression Analysis (LTEA) Assay for Forkhead box O3 (FOXO3) using HepaRG (AID 2283459)
Procedure, shortened: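 Differentiated human HepaRG cells, 48 h post-plating, exposed in duplicate for 48 h in serum-free induction medium; 8-point half-log series from 100 uM in 0.5% DMSO. FOXO3 mRNA by TaqMan qRT-PCR, normalized to ACTB/GAPDH/POLR2A; bidirectional fit versus DMSO.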

[3] = read-out: ABC Transporter (ABCB1), ABCB1 (gene 5243); experiment: LTEA_HepaRG_ABCB1: Life Technologies and Expression Analysis (LTEA) Assay for ABC Transporter (ABCB1) using HepaRG (AID 2283460)
Procedure, shortened: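 HepaRG cells exposed in duplicate for 48 h in serum-free induction medium to eight half-log concentrations up to 100 uM in 0.5% DMSO. ABCB1 mRNA quantified by qRT-PCR, normalised to ACTB, GAPDH and POLR2A; fitted bidirectionally versus DMSO.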

[4] = read-out: ABC Transporter (ABCC3), ABCC3 (gene 8714); experiment: LTEA_HepaRG_ABCC3: Life Technologies and Expression Analysis (LTEA) Assay for ABC Transporter (ABCC3) using HepaRG (AID 2283462)
Procedure, shortened: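 Transcript level by TaqMan qRT-PCR, normalised to three housekeeping genes, fitted in both directions relative to vehicle. Chemicals tested in duplicate at eight half-log concentrations up to 100 uM for 48 h on HepaRG cells (0.5% DMSO).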

[5] = read-out: ABC Transporter (ABCB11), ABCB11 (gene 8647); experiment: LTEA_HepaRG_ABCB11: Life Technologies and Expression Analysis (LTEA) Assay for ABC Transporter (ABCB11) using HepaRG (AID 2283463)
Procedure, shortened: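 Differentiated human HepaRG cells in serum-free induction medium, dosed in duplicate for 48 h. Eight-point half-log series from 100 uM in 0.5% DMSO; ABCB11 mRNA by qRT-PCR, normalized to ACTB, GAPDH, POLR2A, fitted bidirectionally versus DMSO.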

[6] = read-out: ABC Transporter (ABCC2), ABCC2 (gene 1244); experiment: LTEA_HepaRG_ABCC2: Life Technologies and Expression Analysis (LTEA) Assay for ABC Transporter (ABCC2) using HepaRG (AID 2283464)
Procedure, shortened: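 Endpoint is ABCC2 transcript level from qRT-PCR, normalized to three housekeeping genes and fitted bidirectionally relative to DMSO. Human HepaRG cells received test chemical for 48 h at up to 100 uM (8 points, half-log steps, 0.5% DMSO), duplicate wells.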

[7] = read-out: Broad substrate specificity ATP-binding cassette transporter ABCG2 (Homo sapiens) (UniProt Q9UNQ0); experiment: LTEA_HepaRG_ABCG2: Life Technologies and Expression Analysis (LTEA) Assay for ABC Transporter (ABCG2) using HepaRG (AID 2283465)
Procedure, shortened: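 Differentiated HepaRG cells were exposed for 48 h in serum-free induction medium to 8 half-log concentrations, top 100 uM, in 0.5% DMSO. ABCG2 mRNA was measured by qRT-PCR, normalized to ACTB, GAPDH and POLR2A, with bidirectional fitting versus DMSO.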

[8] = read-out: ATP-citrate lyase (ACLY), ACLY (gene 47); experiment: LTEA_HepaRG_ACLY: Life Technologies and Expression Analysis (LTEA) Assay for ATP-citrate lyase (ACLY) using HepaRG (AID 2283466)
Procedure, shortened: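 Differentiated HepaRG cells exposed 48 h in serum-free induction medium to eight half-log concentrations up to 100 uM in 0.5% DMSO, duplicates. Transcript measured by Fluidigm TaqMan qRT-PCR, normalized to ACTB, GAPDH, POLR2A; bidirectional fit versus DMSO.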

[9] = read-out: Peroxisomal acyl-coenzyme A oxidase 1 (ACOX1) gene, ACOX1 (gene 51); experiment: LTEA_HepaRG_ACOX1: Life Technologies and Expression Analysis (LTEA) Assay for Peroxisomal acyl-coenzyme A oxidase 1 (ACOX1) gene using HepaRG (AID 2283467)
Procedure, shortened: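 HepaRG cells, plated 48 h then switched to serum-free induction medium, were exposed in duplicate for 48 h to 8-point half-log concentrations up to 100 uM in 0.5% DMSO. ACOX1 mRNA was measured by qRT-PCR, normalized to ACTB/GAPDH/POLR2A, and fitted bidirectionally versus DMSO.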

[10] = read-out: growth arrest and DNA damage 45 (GADD45B), GADD45B (gene 4616); experiment: LTEA_HepaRG_GADD45B: Life Technologies and Expression Analysis (LTEA) Assay for growth arrest and DNA damage 45 (GADD45B) using HepaRG (AID 2283461)
Procedure, shortened: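 Transcript level quantified by Fluidigm TaqMan qRT-PCR with three housekeeping genes for normalization, analyzed for up- or down-regulation against 0.5% DMSO. HepaRG cultures dosed 48 h at eight half-log concentrations up to 100 uM, duplicates.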

Measured: AC50

Sequence of Broad substrate specificity ATP-binding cassette transporter ABCG2 (Homo sapiens) (Q9UNQ0 whole entry, looked up): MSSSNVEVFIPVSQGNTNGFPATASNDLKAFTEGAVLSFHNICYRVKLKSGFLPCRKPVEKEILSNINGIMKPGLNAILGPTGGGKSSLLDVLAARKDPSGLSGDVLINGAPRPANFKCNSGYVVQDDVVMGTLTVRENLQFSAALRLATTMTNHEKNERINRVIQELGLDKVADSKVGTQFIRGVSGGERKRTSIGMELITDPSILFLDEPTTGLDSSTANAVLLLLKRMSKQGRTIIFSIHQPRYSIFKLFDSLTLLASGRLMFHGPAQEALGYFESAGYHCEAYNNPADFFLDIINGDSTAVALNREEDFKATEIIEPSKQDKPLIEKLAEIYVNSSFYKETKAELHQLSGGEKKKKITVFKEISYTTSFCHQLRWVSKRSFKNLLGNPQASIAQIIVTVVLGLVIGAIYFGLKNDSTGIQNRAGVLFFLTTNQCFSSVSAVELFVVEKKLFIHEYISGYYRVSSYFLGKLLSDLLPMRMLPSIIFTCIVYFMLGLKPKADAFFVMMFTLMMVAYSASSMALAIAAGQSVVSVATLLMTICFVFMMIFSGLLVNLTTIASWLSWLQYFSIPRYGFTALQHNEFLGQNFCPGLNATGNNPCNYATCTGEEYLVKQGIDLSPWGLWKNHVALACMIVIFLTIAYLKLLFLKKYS

CC(C)(C)[C@@H](O)[C@@H](Cc1ccc(Cl)cc1)n1cncn1
inactive: [1] | [2] | [4] | [5] | [7] | [9]
active: [3] 8.74 µM | [6] 13.1 µM | [8] 50 µM

O=C(O)C1(C(=O)Nc2ccc(Cl)cc2Cl)CC1
inactive: [2] | [10] | [4] | [8]
active: [1] 80.7 µM | [3] 50 µM | [5] 61 µM | [6] 66.4 µM | [7] 78.2 µM | [9] 81.2 µM

c1ccc(Nc2ccccc2)cc1
inactive: [1] | [2] | [3] | [10] | [4] | [5] | [6] | [8] | [9]

C=CCOC(Cn1ccnc1)c1ccc(Cl)cc1Cl (stereo unspecified)
inactive: [2] | [3] | [8]
active: [1] 59.1 µM | [10] 91.3 µM | [4] 35.5 µM | [6] 37.9 µM | [7] 2.47 µM | [9] 45 µM

CCCOC(=O)c1ccc(C(=O)OCCC)nc1
inactive: [1] | [2] | [3] | [10] | [4] | [5] | [6] | [7] | [8] | [9]

C#C[C@]1(O)CC[C@H]2[C@@H]3CCC4=CC(=O)CC[C@@H]4[C@H]3CC[C@@]21CC
inactive: [1] | [2] | [10] | [4] | [6] | [7] | [8] | [9]
active: [3] 0.156 µM | [5] 0.0365 µM

C#CCOC(=O)[C@@H](C)Oc1ccc(Oc2ncc(Cl)cc2F)cc1
active: [1] 12.4 µM | [5] 5.03 µM
inactive: [2] | [3] | [10] | [4] | [6] | [7] | [8] | [9]

CCCCCCC(C)OC(=O)COc1nc(F)c(Cl)c(N)c1Cl (stereo unspecified)
inactive: [1] | [2] | [3] | [10] | [4] | [5] | [6] | [7] | [8] | [9]

CCOC(=O)c1ccc(O)cc1
inactive: [1] | [2] | [3] | [10] | [4] | [5] | [6] | [7] | [8] | [9]

CCCCC(CC)COC(=O)c1ccccc1C(=O)O (stereo unspecified)
active: [3] 74.9 µM | [5] 41.9 µM
inactive: [1] | [2] | [10] | [4] | [6] | [7] | [8] | [9]

Oc1ccc(C(c2ccc(O)cc2)C(Cl)(Cl)Cl)cc1
active: [1] 90.9 µM | [2] 82.9 µM | [10] 93.8 µM | [6] 83.1 µM | [7] 75.4 µM | [8] 78.5 µM | [9] 85.5 µM
inactive: [3] | [4]

COc1c(Cl)ccc(Cl)c1C(=O)O
inactive: [1] | [2] | [3] | [10] | [4] | [5] | [6] | [7] | [8] | [9]

Cc1nn(C)c(Oc2ccccc2)c1C=NOCc1ccc(C(=O)OC(C)(C)C)cc1
active: [1] 4.15 µM | [3] 9.19 µM | [4] 1.24 µM | [5] 3.08 µM | [7] 3.96 µM | [8] 1.11 µM | [9] 1.74 µM
inactive: [2] | [10] | [6]

CCOC(=O)NCCOc1ccc(Oc2ccccc2)cc1
inactive: [2] | [10] | [4] | [6] | [8] | [9]
active: [1] 79.5 µM | [3] 84.4 µM | [5] 71.2 µM | [7] 78 µM
